The full ranking holds about 33,000 sequences; the median of “E-score (-0.5 to 0.5)” is about -0.032, and the highest 2% start at about 0.36. The sample holds the highest values, similar sequences and a random draw of the others, so the mix is not that of the screen.
Biological target: T1, Sko1 (UniProt Q02100)
T1 sequence: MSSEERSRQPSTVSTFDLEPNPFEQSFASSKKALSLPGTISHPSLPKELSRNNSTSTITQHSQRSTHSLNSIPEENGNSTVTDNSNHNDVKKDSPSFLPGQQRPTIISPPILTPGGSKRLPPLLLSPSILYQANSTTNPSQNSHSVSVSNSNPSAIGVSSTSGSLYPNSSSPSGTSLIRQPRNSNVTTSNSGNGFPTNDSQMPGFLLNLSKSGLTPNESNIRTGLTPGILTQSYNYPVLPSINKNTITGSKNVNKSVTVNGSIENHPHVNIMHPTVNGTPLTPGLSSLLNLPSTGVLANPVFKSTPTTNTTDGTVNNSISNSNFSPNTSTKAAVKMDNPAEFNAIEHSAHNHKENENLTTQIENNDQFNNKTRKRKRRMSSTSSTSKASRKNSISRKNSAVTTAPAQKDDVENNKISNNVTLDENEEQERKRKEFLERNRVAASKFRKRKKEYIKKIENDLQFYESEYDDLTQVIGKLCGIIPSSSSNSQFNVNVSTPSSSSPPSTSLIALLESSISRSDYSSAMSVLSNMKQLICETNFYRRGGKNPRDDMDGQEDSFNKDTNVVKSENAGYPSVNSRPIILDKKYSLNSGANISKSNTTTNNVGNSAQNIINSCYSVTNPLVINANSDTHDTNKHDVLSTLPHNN
Assay: PBM E-score (8-mer binding enrichment) (E-score (-0.5 to 0.5)); higher = stronger / more preferred TF binding
Settings: protein concentration: 200 nM; construct: GST-full length
Summary of the method: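 PURExpress in vitro transcription/translation supplied GST-tagged yeast transcription factors, either full-length or DNA-binding domain. Applied at about 100-200 nM to universal all-10-mer Agilent arrays double-stranded by primer extension, the bound protein was detected with fluorescent anti-GST. E-scores, modified Wilcoxon-Mann-Whitney statistics, were given by the Universal PBM Analysis Suite to ungapped eight-base words pooled with their reverse complements after masliner normalisation.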

Sequence	PBM E-score
AATGGCGC	-0.0228
GTGATGAA	0.111
AATTGCGG	-0.172
CGTCACAC	0.437
GGACGCAA	0.164
CTGTAATA	0.042
CCGTCAAG	-0.0482
CAGCGTCA	0.269
ACTCAGCT	-0.174
ACGGTCTG	-0.0646
AGGACGCC	-0.21
AAGTTCTC	-0.203
AGCAAAAC	0.0756
CCACCGAA	-0.00284
AAGGATCG	0.0147
CGTACGTA	0.474
TAATTCTA	0.227
ATCATGAG	0.211
GGTCTGGA	-0.25
GAACGTAA	0.428
TATAACGA	0.186
GAGGTAAC	0.0793
ACAACCGG	-0.197
CGATGTAA	0.175
CGTATACG	0.393

Sequence	PBM E-score
AATAACGG	0.138
GACCTGGC	-0.297
CGTCATGA	0.471
CCGTGATC	-0.255
ACGAGACG	0.126
ACGTAGAT	0.452
ATGTCATG	0.403
AAATCCCC	-0.238
CGTGCGTA	0.382
AAAAGAAT	0.115
AGGCAATG	0.00123
ATAACGGA	0.0991
AACGTACG	0.398
ACCGCCTC	-0.312
AAACGTGC	0.231
CTTGTTAC	0.094
CATCCTAA	0.173
AACGTAGA	0.357
GCCCGTAA	0.172
CCCACGGA	-0.0825
GAACGTCC	0.117
CACGTAGC	0.364
CACGTCGC	0.235
ATTCAGCA	0.00168
ATTTCGTC	0.343

Sequence	PBM E-score
TTACATAA	0.407
ACACCTTG	0.00022
GACGTCTC	0.384
ACGAGCAG	-0.0309
CTCGGATC	-0.0845
TATCGTGA	0.168
ATTCGTCC	0.119
ACGCACGA	0.295
CGTTGAGA	0.0138
ACGTAGAC	0.415
GTGTCAGA	-0.06
AAAACCAG	-0.0997
AACGTTAT	0.368
ATCATTGA	0.272
CCTGCGAA	-0.0899
GAGGGCGA	-0.265
CCGTCATA	0.368
CTCTTACA	-0.0812
ACGCGTCC	0.0182
GCGTTGTA	0.057
CATTAGCC	-0.188
CCACTCGC	-0.25
AATAAGCT	0.0887
CGATTACC	-0.0987
AATCTAAC	0.124

Sequence	PBM E-score
TACGTCTA	0.421
GGGACGAA	-0.164
CGCCTGAC	0.0438
ATACGTAG	0.471
GCAGCGGC	-0.178
AGGTGGTG	-0.0259
GAACCTCA	-0.069
GGTAATAA	0.185
AGACAGTG	-0.112
GCGTGTTA	0.114
ATTGCTTC	-0.109
ATGACACC	0.26
ACTATGAC	0.342
AGATAGCC	-0.299
ATGTCAAG	0.187
GTCGGAAC	-0.0708
CGTCACGC	0.433
GCTTGCTA	-0.191
TCCGTCAA	0.0302
GCGTATAC	0.365
GTACGTTA	0.395
TAGGATGA	0.136
CTGATGTC	0.173
AACGACGG	0.0454
ATGTGACC	-0.0234

Sequence	PBM E-score
GTCGTAAC	0.267
GTGATCAA	0.189
ATAGGTGC	-0.114
GCCTACAA	-0.169
GATCGTAA	0.281
GTACGCAA	0.399
ATAACGAA	0.268
CTGTTAGA	-0.0627
ATCGCCAA	-0.119
TGTAATAA	0.28
GTAATTAC	0.367
CGTCACTA	0.445
CGTCAGAG	0.429
ATTACGGC	0.303
CAACGTGA	0.182
CTAACGTC	0.338
ACGACGTC	0.367
AATACGCG	0.287
GTGTCGTA	0.312
CGATTACG	0.448
GCGTGCCA	-0.151
CTGACGGC	-0.167
ACGTAACA	0.464
GACGAATA	0.297
GCAGATGA	-0.0175

Sequence	PBM E-score
CGTAAGCC	0.203
ACTCCTGA	-0.0495
GGAACTAA	-0.0195
ACGGTCGG	-0.28
AGTCATCA	-0.103
ATAGAAAG	-0.115
ATGCAGGC	-0.024
GCGTACGA	0.238
GGACTCGA	-0.342
CAAATTAG	0.104
AGTGCGTA	0.376
CTACATTA	0.00265
CTCTGCAA	-0.0293
TCTACTAA	0.0947
TCGTAAGA	0.199
CCAATGAC	0.253
AAATTACC	0.0333
ACGTTTCG	0.347
CGTGCGTC	0.388
GTCTATGA	0.238
CTAGACTA	-0.139
AGGCTTGA	-0.0134
GGACGTCA	0.466
ACCTTTCC	-0.271
ACGTGGGC	0.347

Sequence	PBM E-score
ATCTTCGC	0.1
ACGTTACG	0.428
CTTGAATC	-0.0656
GATACGGA	-0.0181
AGTTGGTG	-0.0352
CGGTGACA	-0.0125
ATCGTACG	0.282
ATGCTAAT	0.209
ACGTAAGA	0.476
GACCAGCA	-0.185
CACGTCAG	0.462
AGACATAA	0.0234
CCGGCTCA	-0.162
CATAATAG	0.116
CCGTGATA	-0.0242
AACGTTAA	0.243
AGACGTAG	0.382
GCTCAAAC	-0.0717
AGATCGAA	0.0696
GTGATGCA	0.249
CAGACCTA	0.125
CACGTGAC	0.387
